The results in this text go back to PubChem BioAssay (NCATS).

Molecules are shown by their SMILES. Several values for one entry are separate records, joined by “and”; a condition that tells them apart may be missing. Equal entries are not always repeated. Records with an inconclusive call do not appear. The source holds several records for some structures; these can differ, active in one and inactive in another. Activity calls are given as the source filed them. The call rests on the fitted dose curve; in most records, active means well fitted curve in the direction sought with a large enough effect; inconclusive means small, poorly fitted or top-dose-only effect, or another doubt; inactive means no such curve, though single readings can be large; an effect the other way counts as inactive or inconclusive.

In experiment [1] the target is Cytochrome P450 3A7 (Homo sapiens) (UniProt P24462). Put plainly: Cytochrome P450 family 3 subfamily A member 7 (CYP3A7) small molecule antagonists: luciferase biochemical qHTS assay (AID 1963596). Further: on the % scale 0 is the no-effect control and ±100 the full control effect; nearly all actives have a fitted effect of over 40% in size. In outline:
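P450-Glo luminescent assay: CYP3A7 enzyme converts a proluciferin substrate to luciferin, detected by luciferase reagent; light proportional to activity. Compounds in DMSO preincubated 10 min with enzyme-substrate mix at room temperature, then NADPH regeneration added for 1 h.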

Experiment [2] can be described thus: Viability qHTS for spleen associated tyrosine kinase inhibitor (SYKi) naive MV4-11 cells (AID 1963823). Further: nearly all actives have a fitted effect of over 40% in size. Further: potency means the concentration at half of the fitted maximal effect. In a few lines: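 Seeding of 500 SYKi-naive MV4-11 cells per well onto pre-dispensed compounds preceded a 72 hr incubation at 37 C. Luminescent CellTiter-Glo signal, read after 10 min at room temperature, reflected viable cells.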
For orientation: In qHTS, concentration-response curves come from the screen itself.

A short description of experiment [3]: Viability qHTS for spleen associated tyrosine kinase inhibitor (SYKi) drug resistant MV4-11 cells (AID 1963824). Further: nearly all actives have a fitted effect of over 35% in size. Further: potency means the concentration at half of the fitted maximal effect. In a few lines:
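SYK-inhibitor-resistant MV4-11 AML cells were seeded at 500 per well onto compound and cultured 72 hours (37 °C, 5% CO2). CellTiter-Glo was then added, and after 10 min at room temperature, luminescence gave viability.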

Experiment [4] can be described thus: Quantitative highthroughput screen to assess conditional lethalithy of NOMO1 cells grown in Human Plasma-Like Medium with dialyzed fetal bovine serum (HPLM+ds) (AID 1963878).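 Further: 100% = DMSO wells and 0% = empty wells on each plate; nearly all actives have a fitted effect of over 35% in size.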 In outline: (§1)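 Each medium arm—HPLM with 10% dialyzed FBS, or RPMI1640 with 5 mM glucose and 10% untreated or dialyzed FBS—was screened against an 11-point, 3-fold compound titration for 48 h at 37 °C, with CellTiter-Glo luminescence as endpoint.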

Experiment [5] can be described thus: Quantitative highthroughput screen to assess conditional lethalithy of SEM cells grown in Human Plasma-Like Medium with dialyzed fetal bovine serum (HPLM+ds) (AID 1963882). Further: nearly all actives have a fitted effect of over 35% in size. Further: potency means the concentration at half of the fitted maximal effect. On Viability: series mostly up to about 46 µM. In a few lines: as §1
Experiment [6] can be described thus: Quantitative highthroughput screen to assess conditional lethalithy of SEM cells grown in RPMI1640 with unreated serum (RPMI+s) (AID 1963883). Further: nearly all actives have a fitted effect of over 35% in size. Further: potency means the concentration at half of the fitted maximal effect.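 On Viability: 100% = DMSO wells and 0% = empty wells without cells.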 In outline:
as §1

A short description of experiment [7]: Quantitative highthroughput screen to assess conditional lethalithy of SEM cells grown in RPMI1640 with dialyzed fetal bovine serum (RPMI+ds) (AID 1963884). In outline: as §1
Experiment [8] in a line: Cellular viability qHTS for adrenocortical cancer (ACC) cell line SW-13 (AID 1963989). Further: nearly all actives have a fitted effect of over 65% in size. Further: potency means the concentration at half of the fitted maximal effect.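 On activity (max response): cells grown in serum-free medium with ITS supplement; on the % scale 0 is the no-effect control and ±100 the full control effect.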 Conditions: SW-13 ACC cells viability, CellTiter-Glo, 48 h; activity (max response): stronger effect = lower value. In outline: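 Here, serum-free SW-13 cultures were dosed up to 46 uM. Following 48 h, ATP-dependent luminescence (CellTiter-Glo) reported viable cells, and logistic modeling produced IC50 values.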

Experiment [9] can be described thus: Quantitative highthroughput screen to assess conditional lethalithy of NOMO1 cells grown in RPMI1640 with untreated serum (RPMI+s) (AID 1963876). In a few lines:
as §1

Experiment [10] can be described thus: Quantitative highthroughput screen to assess conditional lethalithy of P12 Ichikawa cells grown in Human Plasma-Like Medium with dialyzed fetal bovine serum (HPLM+ds) (AID 1963879). Further: nearly all actives have a fitted effect of over 35% in size. Further: potency means the concentration at half of the fitted maximal effect. On Viability: series mostly up to about 46 µM. The conditions noted are these: Potency: viability. In outline:
as §1

Experiment [11] in a line: Quantitative highthroughput screen to assess conditional lethalithy of P12 Ichikawa cells grown in RPMI1640 with dialyzed fetal bovine serum (RPMI+ds) (AID 1963880). Further: nearly all actives have a fitted effect of over 35% in size. Further: potency means the concentration at half of the fitted maximal effect.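 On Viability: 100% = DMSO wells and 0% = empty wells on each plate.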 Conditions: Potency: P12-Ichikawa viability. In a few lines:
as §1

Experiment [12] in a line: Cellular viability qHTS for adrenocortical cancer (ACC) cell line NCI-H295R (AID 1963990). Further: nearly all actives have a fitted effect of over 60% in size. Further: potency means the concentration at half of the fitted maximal effect. In a few lines: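 Viability of NCI-H295R after 48 h of treatment (final up to 46 uM) measured through cellular ATP luminescence.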
A short description of experiment [13]: Quantitative highthroughput screen to assess conditional lethalithy of NOMO1 cells grown in RPMI1640 with dialyzed fetal bovine serum (RPMI+ds) (AID 1963877).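 Further: series mostly up to about 46 µM; 100% = DMSO control wells and 0% = empty wells; nearly all actives have a fitted effect of over 30% in size.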 In outline:
as §1

The nature of experiment [14]: Quantitative highthroughput screen to assess conditional lethalithy of P12 Ichikawa cells grown in RPMI1640 with untreated serum (RPMI+s) (AID 1963881). Further: nearly all actives have a fitted effect of over 35% in size. Further: potency means the concentration at half of the fitted maximal effect.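 On Viability: series mostly up to about 46 µM; 100% = DMSO wells and 0% = empty wells without cells.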 Conditions: Potency: viability. In a few lines: as §1

Sequence of Cytochrome P450 3A7 (Homo sapiens) (P24462 whole entry, looked up): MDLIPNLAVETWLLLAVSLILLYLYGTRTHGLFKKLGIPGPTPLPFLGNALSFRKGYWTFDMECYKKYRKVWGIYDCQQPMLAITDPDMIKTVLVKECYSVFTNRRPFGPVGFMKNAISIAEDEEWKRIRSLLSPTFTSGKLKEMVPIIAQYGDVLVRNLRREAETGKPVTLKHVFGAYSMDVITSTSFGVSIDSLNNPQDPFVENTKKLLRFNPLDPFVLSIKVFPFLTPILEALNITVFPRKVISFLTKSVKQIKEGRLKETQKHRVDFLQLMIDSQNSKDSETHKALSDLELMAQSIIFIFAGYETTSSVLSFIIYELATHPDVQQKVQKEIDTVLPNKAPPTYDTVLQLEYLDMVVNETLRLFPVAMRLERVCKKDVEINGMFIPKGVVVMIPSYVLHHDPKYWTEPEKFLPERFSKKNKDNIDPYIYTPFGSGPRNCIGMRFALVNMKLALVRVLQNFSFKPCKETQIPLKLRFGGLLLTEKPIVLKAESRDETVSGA

On to `Cc1[nH]c(=O)c(C#N)cc1-c1ccncc1`, for which the Potency entry in experiment [1], in [2], in experiment [3], in [4], in [5] and in experiment [6] was “inactive” in each case. Moreover, the Potency result in [7] is “inactive”. In addition, the activity (max response) in [8] was 14.7% (inactive) and 1.4% (inactive) and -7.07% (inactive).

For `COc1cc2c(Nc3ccc(Br)cc3F)ncnc2cc1OCC1CCN(C)CC1`, the Potency entry in experiment [1], in [9], in [10] and in experiment [11] was “inactive” throughout. The Potency result is “inactive and 820 nM (active)” in experiment [2]; “inactive and 731 nM (active) and 2.95 µM (active)” in experiment [3]; 17800 nM (active) in experiment [8]; “inactive and 25.1 µM (active)” in experiment [12]. For the same molecule, the activity (max response) in experiment [8] is -8.28% (inactive).

On to `CCN1CCCC1CNC(=O)c1cc(S(=O)(=O)CC)c(N)cc1OC` (stereo not drawn), for which the Potency entry in [1], in experiment [2], in [3], in experiment [13], in experiment [10] and in experiment [11] was “inactive” throughout. The Potency entry in experiment [5], in experiment [6], in experiment [7] and in experiment [12] was “inactive” in each case. The activity (max response) in [8] was 7.57% (inactive) and -4.85% (inactive).

`CN(C)CCOC(c1ccccc1)c1ccccc1`: the Potency entry in [1], in [2], in [3], in experiment [4], in experiment [14] and in experiment [5] was “inactive” each time. The Potency result in [6], in [7] and in experiment [12] was “inactive” each time. Further, in experiment [8], the activity (max response) was 0.185% (inactive) and 9.44% (inactive).

In the case of `O=C(Cc1ccc(-c2ccc(OCCN3CCOCC3)cc2)cn1)NCc1ccccc1`, the Potency result in experiment [1] is “inactive”. Moreover, the Potency was 231 nM (active) and 93.4 nM (active) in experiment [2]; 206 nM (active) and 105 nM (active) in [3]; 33.2 nM (active) in experiment [10]; 37.2 nM (active) in experiment [11]; 37.2 nM (active) in [14]; 26.4 nM (active) in experiment [5]. Besides, the Potency in experiment [6] was 26.4 nM (active); in experiment [8] it was 199 nM (active); in experiment [12], 178 nM (active).
